Here are results for 40 compounds from PubChem BioAssay (NCI).

Molecules are shown by their SMILES. Compounds without any hit were thinned out: in the full panel of roughly 83,000, 20% have a hit.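 A percent growth of 40 corresponds to 60% growth inhibition; 0 means no net growth; -100 means all cells died. Active threshold: below 10.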 Calls of active or inactive are those of the source.

This experiment concerns A498 renal. Briefly: NCI-60 one-dose screen, 48 h (100 = growth as untreated, 0 = no growth, -100 = all killed). Particulars: 10 µM unless noted. As to the method: Growth inhibition of the A498 human tumor cell line is measured as a screen for anti-cancer activity. Cells are grown in 96 well plates and exposed to the test compound for 48 hours. Compounds are tested at a single concentration, which is 10^-5 M for most compounds. The reported endpoint is percent growth (GI% or GIPRCNT), where numbers from 0 - 100% represent growth inhibition, and numbers from -100% - 0 represent cell death. For example, a value of 40 represents 60% growth inhibition. A value of 0 means no net growth occurred over the course of the experiment. A value of -40 indicates 40% of cells at the beginning of the experiment died by the end of the experiment. A value of -100 means all cells are dead at the end of the experiment.
NCI-60 Human Tumor Cell Lines Screen was performed using the standard one-dose NCI protocol, which is described in more detail at https://dtp.cancer.gov/discovery_development/nci-60/default.htm.
Compounds with GIPRCNT values below 10 were considered active. Activity score was based on GIPRCNT using the following formula: […]
Score is 0 for GIPRCNT values of 100 or above, 50 for GIPRCNT values of 0, and 100 for GIPRCNT values of -100.
Turning to `OCCNc1nc(NCCO)nc(Nc2ccc(C3=NN(c4cc(Cl)cc(Cl)c4)C(c4ccc(Cl)cc4)C3)cc2)n1` (stereo not given), the growth is 71.2% (inactive). For `CC1CCN(CCCCCOc2ccc3oc4ccccc4c(=O)c3c2)CC1`, the growth was 74.4% (inactive). For `O=C1NN(c2ccccc2)C(c2ccc(Cl)cc2)N2CCC[C@H]12` (stereo not given in full), the growth was 84.5% (inactive). For `O=C1Nc2ccccc2C12C=C(c1ccccc1)Nc1c2c(-c2ccccc2)nn1-c1ccccc1` (stereo not given), the growth is 75.6% (inactive). Turning to `N#CC(C#N)=C1NC(c2ccccc2)=C(c2ccccc2)C(c2ccccc2Cl)=C1C#N`, the growth was 113% (inactive). As for `O=CN1N=C(c2ccc3c(c2)OCO3)CC1c1cccc(Nc2ccnc3cc(C(F)(F)F)ccc23)c1` (stereo not given), the figure is 72.5% (inactive); as for `COc1cccc(C(=O)OCCn2nc3c4c(cccc42)C(=O)c2ccccc2-3)c1O`, 81.7% (inactive).

In the case of `O=CN1N=C(c2ccc(Cl)cc2)CC1c1cccc(Nc2ccnc3cc(C(F)(F)F)ccc23)c1` (stereo not given), the growth was 58.6% (inactive).

As to `[2H]c1cc2c(c([2H])c1F)/C(=C/c1[nH]c(C)c(C(=O)NCCN(CC)CC)c1C)C(=O)N2`, the growth is 52.6% (inactive). As for `NS(=O)(=O)c1ccc(C2C3=C(CCCC3=O)OC3=C2C(=O)c2ccccc2C3=O)cc1` (stereo not given), the growth was -68.9% (active). In the case of `CCOC(=O)CC[C@H](NC(=O)c1ccc(NC)c2ccccc12)C(=O)OCC`, the growth is 91% (inactive). Take `C=C(C)[C@@H]1CC[C@]2(C(=O)OCCCC[P+](c3ccccc3)(c3ccccc3)c3ccccc3)CC[C@]3(C)[C@H](CC[C@@H]4[C@@]5(C)CC[C@H](OC(=O)C(Cl)Cl)C(C)(C)[C@@H]5CC[C@]43C)[C@@H]12`: the growth is -58.9% (active).

Take `CCO/C=N/S(=O)(=O)c1cc2c(cc1Cl)NC=NS2(=O)=O`: the growth is 106% (inactive). Turning to `N#CCNc1ccc(C(=O)O)cc1`, the growth is 106% (inactive).

Turning to `Cc1c(Cl)cccc1NC(=O)c1sc2nc3c(cc2c1N)COCC3`, the growth was 18.1% (inactive).

Turning to `COc1cccc(NC(=O)Nc2ccc(Oc3ncnc4[nH]c(C)c(C)c34)cc2)c1`, the growth was 106% (inactive). As to `COc1ccc(Nc2cc(NC(=O)CNc3cc(OC)c(Cl)c(OC)c3Cl)ncn2)cc1`, the growth was -1.25% (active). Take `Cc1cnc(SCc2ccc(Cl)cc2)[nH]c1=S`: the growth is 90.7% (inactive). `COc1cc(/C=C/C(=O)/C=C/c2cc3ccc(Cl)cc3n(Cc3ccccc3)c2=O)ccc1O`: the growth is 69.2% (inactive). As to `O=C(Nc1ccccc1)NS(=O)(=O)c1c[nH]c(=S)[nH]c1=O`, the growth is 112% (inactive). Regarding `C=C1C(=O)O[C@H]2[C@H]1CC/C(COC(=O)CCCCCCCCC(=O)OC/C1=C/CC[C@@]3(C)O[C@H]3[C@H]3OC(=O)C(=C)[C@@H]3CC1)=C\CC[C@@]1(C)O[C@@H]21`, the growth is 96.8% (inactive). As to `Cc1c(Cl)cccc1NC(=O)c1sc2nc3c(cc2c1N)CN(Cc1ccccc1)CC3`, the growth was 36.6% (inactive). As for `COc1ccccc1N1CCN(CCCOc2ccc(C(=O)/C=C3/C(=O)Nc4ccccc43)cc2)CC1`, the growth was 88.6% (inactive).

Regarding `CN1CCN(CC#CCOC(=O)CNC(=O)[C@]23CCC(C)(C)C[C@H]2C2=CC[C@@H]4[C@@]5(C)CC[C@H](O)C(C)(C)[C@@H]5CC[C@@]4(C)[C@]2(C)CC3)CC1`, the growth is 69.4% (inactive). On to `Cc1nccc2c3ccc(OCc4cn(-c5ccc(Br)cc5)nn4)cc3n(CC(C)C)c12`, for which the growth was 53% (inactive). For `NCCCn1c2c(c3cc(-c4ccn[nH]4)ccc3c1=O)C(=O)c1ccccc1-2`, the growth was 72% (inactive). For the compound `COc1cc(/C=C/C(=O)c2cccs2)ccc1OCc1ccc(Cl)nc1`, the growth is 100% (inactive). With `O=C(O)c1cn(C2CC2)c2cc(N3CCN(C(=O)CSc4nnc(-c5ccc(Cl)cc5)n4-c4ccccc4)CC3)c(F)cc2c1=O`, the growth is 67.8% (inactive). For `CC[C@]12C=CCN3CC[C@@]4(c5cc(NC(=O)CCC(=O)O[C@H]6CC[C@H]7[C@@H]8CC[C@H]9CC(=O)CC[C@]9(C)[C@H]8CC[C@]67C)c(OC)cc5N(C)[C@H]4[C@@](O)(C(=O)OC)[C@@H]1OC(C)=O)[C@@H]32`, the growth was 66.3% (inactive). Regarding `CCOc1ccc(C2N(c3cc(OC)c(OC)c(OC)c3)C(=O)C2(F)F)cc1` (stereo not given), the growth was 92.3% (inactive). Consider `C=CCn1c(SCC(=O)Nc2ccc(C(=O)/C=C/c3ccc(Cl)cc3)cc2)nnc1-c1cc(OC)c(OC)c(OC)c1`, for which the growth was 82.5% (inactive). On to `CSc1nc(-c2ccc(F)cc2)c(C#N)c(N2CCOCC2)n1`, for which the growth was 74.4% (inactive). The value for `O=C(CCl)N1CCCc2ccccc21` was 94.5% (inactive); that for `COc1cc(NC(=O)COc2cc(C)nc3ccc(OC)cc23)cc(OC)c1` was 63.7% (inactive).

With `O=C1NC(c2ccc(F)cc2)N=C2C(c3ccccc3)=NOC12` (stereo not given), the growth is 104% (inactive). Consider `C=C(C)[C@@H]1CC[C@]2(C(=O)NCCCO)CC[C@]3(C)[C@H](CC[C@@H]4[C@@]5(C)CCCNC(C)(C)[C@@H]5CC[C@]43C)[C@@H]12`, for which the growth was 95.8% (inactive). The value for `COc1ccc(OCC(=O)OC(C)C)cc1` was 92% (inactive); that for `COc1cc([C@H](C)c2ccc3ccccc3c2)cc(OC)c1OC` was 12.7% (inactive); that for `COc1cc(/C=N/Nc2nc(-c3ccc(F)cc3)c(C#N)c(N3CCOCC3)n2)ccc1O` was 87.8% (inactive). As for `CC(C)Cc1cc(CNC(=O)C2[C@H]3CN(C(=O)c4ccccc4)C[C@@H]23)nn1-c1ccccc1` (stereo not given in full), the figure is 96.6% (inactive).
